The panel holds about 83,000 compounds, 20% with a hit somewhere; the sample as a whole holds those more often.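 Negative percent growth values reflect cell death: -40 means 40% of the cells present at the start died, and -100 means all died.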 A number with no mark means an inactive call. The source made the active and inactive calls. Rule for the calls: active = growth percent below 10; inactive = the rest.
test system: NCI-H23 lung; test: NCI-60 one-dose screen, 48 h (100 = growth as untreated, 0 = no growth, -100 = all killed); conditions: 10 µM

Row | Structure (SMILES) | growth
1 | O=C(/C=C/c1ccc(F)cc1)c1nc2ccccc2n1Cc1ccc(Br)cc1 | -75.4% (active)
2 | CC[C@]12C=CCN3CC[C@@]4(c5ccc(OC)cc5N(C)[C@H]4[C@@](O)(C(=O)OC)[C@@H]1OC(=O)CCCC[P+](c1ccc(C)cc1)(c1ccc(C)cc1)c1ccc(C)cc1)[C@@H]32 | -92.4% (active)
3 | CC(C)N=C([Se])NC(=O)c1cccs1 | -33.4% (active)
4 | CC1=C(CCC=NNC(N)=O)C2=C(C)C3(CC3)[C@@](C)(O)C(=O)C2=C1 | -78.2% (active)
5 | Cc1ccc2[nH]c(=S)n(-c3ccc(F)cc3)c(=O)c2c1 | 98.7%
6 | C#CC[Se]C(=O)c1ccc2n[se]nc2c1 | 77%
7 | CC1=C(COCCOC(=O)c2ccc(S(=O)(=O)F)cc2)C2=C(C)C3(CC3)[C@@](C)(O)C(=O)C2=C1 | -85.6% (active)
8 | CC12CCC3(CCC(=O)NCCCNc4ccnc5cc(Cl)ccc45)[C@@](C)(OO[C@]3(C)O1)O2 | -43.6% (active)
9 | O=C(/C=C/c1ccc(Br)cc1)c1nc2ccccc2n1Cc1ccc(Br)cc1 | -36.3% (active)
10 | COC(=O)CCn1c(-c2ccc(-n3cc(-c4ccc(O[C@H]5O[C@@H]6OC7(C)CC[C@H]8[C@H](C)CC[C@@H]([C@H]5C)[C@@]68OO7)cc4)nn3)cc2)nc2ccccc21 | 13.6%
11 | CC1=C(C=O)C2=C(C)C3(CC3)[C@@](C)(O)C(=O)C2=C1 | 10.3%
12 | N#C[Se]CC(=O)Nc1cccc(C(F)(F)F)c1 | -46.7% (active)
13 | CCC[Se]C(=O)c1ccc(C(=O)[Se]CCC)s1 | -49.2% (active)
14 | C[C@H]1[C@@H](CC(=O)N[C@@H](Cc2coc3ccccc23)B(O)O)O[C@@H]2OC3(C)CC[C@H]4[C@H](C)CC[C@@H]1[C@@]24OO3 | -65.9% (active)
15 | O=C(/C=C/c1ccco1)c1nc2ccccc2n1Cc1ccc(F)cc1 | 65.2%
16 | COC(=O)C[C@](O)(CCC(C)C)C(=O)O[C@H]1C(OC)=C[C@@]23CCCN2CCc2cc4c(cc2[C@@H]13)OCO4 | -54.3% (active)
17 | C[C@H]1[C@H](OC(=O)CCC(=O)N(CCCc2cn(-c3ccc(C#N)cc3)nn2)CCNc2ccnc3cc(Cl)ccc23)O[C@@H]2OC3(C)CC[C@H]4[C@H](C)CC[C@@H]1[C@@]24OO3 | 47.3%

test system: NCI-H226 lung; test: as above; conditions: 10 µM

Row | Structure (SMILES) | growth
18 | COc1cc2cc(C(=O)N3C[C@@H](CCl)c4c3cc(OC(=O)N3CCN(C)[C@@H]5CSSC[C@H]53)c3ccccc43)[nH]c2c(OC)c1OC | -42.7% (active)
19 | CC1=C(CCC=O)C2=C(C)C3(CC3)[C@@](C)(O)C(=O)C2=C1 | -61.5% (active)
20 | COC(=O)C[C@](O)(CCC(C)C)C(=O)O[C@@H]1C(OC)=C[C@]23CCCN2CCc2cc4c(cc2[C@H]13)OCO4 | -55.1% (active)
21 | O=C(/C=C/c1ccc(Cl)cc1)c1nc2ccccc2n1Cc1ccc(F)cc1 | 36.6%
22 | CC1=C2C(=C[C@@](C)(COP(=O)(Oc3ccccc3)Oc3ccccc3)[C@@H]2O)C(=O)[C@@](C)(O)C12CC2 | -63.9% (active)
23 | CC(=O)Oc1ccccc1C(=O)NC([Se])=NC1CCCCC1 | -21% (active)
24 | CCOP(=O)(CC(F)(F)C(F)(F)F)OCC | -23.5% (active)
25 | CC(C)C[C@H](NC(=O)CNC(=O)C[C@H]1O[C@@H]2OC3(C)CC[C@H]4[C@H](C)CC[C@@H]([C@H]1C)[C@@]24OO3)B(O)O | -22.4% (active)
26 | C[C@H]1[C@@H](Oc2ccc(-c3cn(-c4ccnc5cc(Cl)ccc45)nn3)cc2)O[C@@H]2OC3(C)CC[C@H]4[C@H](C)CC[C@@H]1[C@@]24OO3 | 48.2%
27 | COc1cc2cc(C(=O)N3C[C@@H](CCl)c4c3cc(OC(=O)N3CCN(C(=O)CCC(=O)N5CCN(C)CC5)[C@@H]5CSSC[C@@H]53)c3ccccc43)[nH]c2c(OC)c1OC | -11.6% (active)
28 | COC(=O)c1ccc(-n2cc(CCCN(CCNc3ccnc4cc(Cl)ccc34)C(=O)CCC(=O)O[C@@H]3O[C@@H]4OC5(C)CC[C@H]6[C@H](C)CC[C@@H]([C@H]3C)[C@@]46OO5)nn2)cc1 | 48.4%
29 | O=C([Se]C1C=CCCC1)c1ccc(C(=O)[Se]C2C=CCCC2)s1 (centres undefined) | -42.9% (active)
30 | O=C(/C=C/c1cccc(Br)c1)c1nc2ccccc2n1Cc1ccc(F)cc1 | 14.5%
31 | CC[C@]12C=CCN3CC[C@@]4(c5ccc(OC)cc5N(C)[C@H]4[C@@](O)(C(=O)OC)[C@@H]1OC(=O)CCC[P+](c1ccc(C)cc1)(c1ccc(C)cc1)c1ccc(C)cc1)[C@@H]32 | -77.4% (active)
32 | O=C(NC([Se])=NC1CCCCC1)c1ccccc1 | 58.7%
33 | O=C(/C=C/c1ccc(F)cc1)c1nc2ccccc2n1Cc1ccc(F)cc1 | -35.7% (active)

Row | Structure (SMILES) | growth
34 | O=C(/C=C/c1ccccc1)c1nc2ccccc2n1Cc1ccc(Br)cc1 | -71% (active)
35 | C=CC[Se]C(=O)c1cncc(C(=O)[Se]CC=C)c1 | -24.6% (active)
36 | COc1ccc(OC)c(/C=C/C(=O)c2nc3ccccc3n2Cc2ccc(F)cc2)c1 | -42.4% (active)
37 | O=C(/C=C/c1ccc(F)cc1)c1nc2ccccc2n1Cc1ccc(Br)cc1 | -66.2% (active)
38 | CC[C@]12C=CCN3CC[C@@]4(c5ccc(OC)cc5N(C)[C@H]4[C@@](O)(C(=O)OC)[C@@H]1OC(=O)CCCC[P+](c1ccc(C)cc1)(c1ccc(C)cc1)c1ccc(C)cc1)[C@@H]32 | -78.6% (active)
39 | CC(C)N=C([Se])NC(=O)c1cccs1 | 64.6%
40 | CC1=C(CCC=NNC(N)=O)C2=C(C)C3(CC3)[C@@](C)(O)C(=O)C2=C1 | -71.7% (active)
41 | C#CC[Se]C(=O)c1ccc2n[se]nc2c1 | 23%
42 | CC1=C(COCCOC(=O)c2ccc(S(=O)(=O)F)cc2)C2=C(C)C3(CC3)[C@@](C)(O)C(=O)C2=C1 | -39.9% (active)
43 | CC12CCC3(CCC(=O)NCCCNc4ccnc5cc(Cl)ccc45)[C@@](C)(OO[C@]3(C)O1)O2 | 0.706% (active)
44 | O=C(/C=C/c1ccc(Br)cc1)c1nc2ccccc2n1Cc1ccc(Br)cc1 | -70.1% (active)
45 | CC1=C(C=O)C2=C(C)C3(CC3)[C@@](C)(O)C(=O)C2=C1 | 45.9%
46 | N#C[Se]CC(=O)Nc1cccc(C(F)(F)F)c1 | -37.7% (active)
47 | CCC[Se]C(=O)c1ccc(C(=O)[Se]CCC)s1 | -50.9% (active)
48 | O=C(/C=C/c1ccco1)c1nc2ccccc2n1Cc1ccc(F)cc1 | 77.9%
49 | COC(=O)C[C@](O)(CCC(C)C)C(=O)O[C@H]1C(OC)=C[C@@]23CCCN2CCc2cc4c(cc2[C@@H]13)OCO4 | -20.4% (active)

Source: PubChem BioAssay (NCI)
